The list is not random: actives were taken first. Their share in the collection is about 2.4%.
ABHD5 PLIN5 PPI = ABHD5-PLIN5 protein interaction inhibition; Q00G26+Q8WTS1; Split G. princeps luciferase complementation, luminescence, 4 h; inhibition, % at 4 µM; 0.78% of 360,000 active; AID 602281;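 active = inhibition above the mean inhibition across every tested compound plus 3 SD, cut at about 22% in these data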
HTR2A ag = mouse HTR2A agonism via beta-arrestin recruitment; 0.66% of 360,000 active; activation, % at 7.6 µM; CHO-K1 mHTR2A beta-arrestin complementation, luminescence; percent of 30 µM serotonin response;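 active = activation above a run cutoff, the mean activation of all tested compounds plus 3 SD, cut at about 14% in these data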
Target sequence (P35363 whole entry, looked up): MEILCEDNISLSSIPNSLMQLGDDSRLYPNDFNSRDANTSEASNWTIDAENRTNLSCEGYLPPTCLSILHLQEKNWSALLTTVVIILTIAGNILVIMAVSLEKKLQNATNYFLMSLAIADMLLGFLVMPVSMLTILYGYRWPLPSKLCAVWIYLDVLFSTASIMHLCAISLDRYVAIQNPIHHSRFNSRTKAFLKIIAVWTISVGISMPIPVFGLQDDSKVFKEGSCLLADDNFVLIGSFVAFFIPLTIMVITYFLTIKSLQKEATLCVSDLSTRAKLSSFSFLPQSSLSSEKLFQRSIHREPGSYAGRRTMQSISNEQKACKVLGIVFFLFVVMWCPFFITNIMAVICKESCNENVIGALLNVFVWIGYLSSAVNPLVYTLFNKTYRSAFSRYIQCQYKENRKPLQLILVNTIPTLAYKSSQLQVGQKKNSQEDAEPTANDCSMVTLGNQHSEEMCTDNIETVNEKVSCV
TLR4 MyD88 comp = inhibitors of human TLR4-MyD88 binding | O00206+Q99836 | HeLa CL3-4 TLR4/MyD88 BLA complementation, FRET ratio | inhibition, % at 8.4 µM | 0.18% of 200,000 active; in the data active = inhibition above about 25%
NOD2 RIPK2 PPI = blocks binding of human NOD2 to RIPK2; CHO BLA complementation NOD2-RIPK2, CCF4 ratio; AID 624267; O43353; inhibition, % at 4.98 µM; 0.38% of 360,000 active; in the data active = inhibition above about 21%
TLR9-MyD88 inh = blocks human TLR9 binding to MyD88; Q9NR96+Q99836; CHO BLA complementation TLR9-MyD88, CCF4 FRET ratio; inhibition, % at 4.98 µM; 0.21% of 340,000 active; AID 504734;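 active = inhibition above the mean over all tested compounds plus 3 SD, cut at about 21% in these data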
CRFR2-BP antag = blocks CRF-induced signaling of the CRF-BP/CRF-R2 complex. HEK293 CRF-R2/CRF-BP, CRF-induced calcium fluorescence. inhibition, % at 11.8 µM. 0.59% of 350,000 active. AID 588475;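 active = inhibition of the ligand-induced calcium signal above about 50% at the single tested concentration, limit read from the data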
NOD2 RIPK2 conf = NOD2-RIPK2 interaction inhibition confirmed; shares compounds with NOD2 RIPK2 PPI; CHO cells, NOD2-RIPK2 BLA complementation, CCF4 FRET; inhibition, % at 4.98 µM; 70% of 1,200 active; AID 624370;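 active = mean inhibition across replicates above a set limit taken from the earlier primary screen, cut at about 21% in these data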
BLA counter = counter-screen for NOD2-RIPK2 interaction inhibitors: BLA reporter. CHO BLA reporter, CCF4 FRET ratio, counterscreen. inhibition, % at 4.98 µM. 57% of 1,200 active. shares compounds with NOD2 RIPK2 PPI;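 active = mean inhibition above the low-control mean inhibition plus three low-control SD, cut at about 11% in these data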
Of the large screens only hits and unclear results are named; the others gave an inactive call (follow-up assays come after a bar, where shown).

COc1ccc(-c2ccc3c(c2)CN(C(=O)CCc2ccccc2)Cc2cnnn2-3)cc1	none (no result: TLR4 MyD88 comp, TLR9-MyD88 inh, CRFR2-BP antag)
C[C@]12CC[C@H](O)CC1=CC(=O)C1C2CC[C@]2(C)C(=O)[C@H](O)CC12 (stereo partly drawn)	none (no result: TLR4 MyD88 comp)
Cc1ccc(OC(=O)N(C)C[C@H]2OCc3cnnn3CCCC(=O)N([C@@H](C)CO)C[C@H]2C)cc1	none (no result: TLR4 MyD88 comp)
CCOP(=O)(CCP(=O)(OCC)OCC)OCC.C[CH2][Sn]([Cl])([Cl])[CH2]C	ABHD5 PLIN5 PPI 78, NOD2 RIPK2 PPI 25 (no result: TLR4 MyD88 comp) | NOD2 RIPK2 conf 51 | BLA counter inactive
COc1ccc(CC(=O)C2C(=O)N(C)c3ccccc32)cc1OC (stereo not drawn)	none (no result: TLR4 MyD88 comp)
CCOC(=O)[C@]12Cc3cc(C)ccc3[C@H]1N(CCC(=O)OC)C(=O)c1cc(OC)ccc12	none (no result: TLR4 MyD88 comp, TLR9-MyD88 inh, CRFR2-BP antag)
Nc1nc(N)c2cnnn2n1	none (no result: TLR4 MyD88 comp)
CCOP(=S)(OCC)Oc1cc(C)nc(C(C)C)n1	none (no result: TLR4 MyD88 comp)
CC1=CC2OC3CC4OC(=O)C=CC=CC(C(C)O)OCC(O)C(C)CC(=O)OCC2(CC1O)C4(C)C31CO1 (stereo not drawn)	NOD2 RIPK2 PPI 22 (no result: TLR4 MyD88 comp) | NOD2 RIPK2 conf 21 | BLA counter inactive
COc1ccc(CC(=O)N2CCN(C)CC2)cc1	none
CC(=O)OC1C(=O)OCC23CCC4(C)OC4C2OC2CC(OC(=O)C=CC=CC(=O)OCCC1C)C3(C)C21CO1 (stereo not drawn)	NOD2 RIPK2 PPI 31 (no result: TLR4 MyD88 comp) | NOD2 RIPK2 conf 25 | BLA counter inactive
CCC1CN1P(=O)(Oc1ccc(Cl)cc1)N1CC1CC (stereo not drawn)	none (no result: TLR4 MyD88 comp)
COc1ccc(CC2NCC(O)C2OC(C)=O)cc1 (stereo not drawn)	NOD2 RIPK2 PPI 35 (no result: TLR4 MyD88 comp) | NOD2 RIPK2 conf 32 | BLA counter inactive
COC(=O)C1=C(c2ccc(Cl)c(C(F)(F)F)c2)C[C@@H]2CC[C@H]1N2C(=O)NCCCOC(C)C	none (no result: TLR4 MyD88 comp)
CC1=CC2OC3CC4OC(=O)C=CC=CC(=O)OCCC(C)C(O)C(=O)OCC2(CC1O)C4(C)C31CO1 (stereo not drawn)	NOD2 RIPK2 PPI 29 (no result: TLR4 MyD88 comp) | NOD2 RIPK2 conf 28 | BLA counter inactive
CS(=O)(=O)c1ccc(C2=C(CNC(=O)c3nccs3)[C@H]3CC[C@@H](C2)N3CCOc2ccccc2)cc1	none (no result: TLR4 MyD88 comp)
CCOC(=O)[C@]12Cc3cc(OC)ccc3[C@H]1N(C1CCCCC1)C(=O)c1cc(OC)ccc12	NOD2 RIPK2 PPI 40 (no result: TLR4 MyD88 comp, TLR9-MyD88 inh, CRFR2-BP antag) | NOD2 RIPK2 conf 26 | BLA counter inactive
COC(=O)C12OCC34C(CC5C(C)=C(O)C(=O)CC5(C)C3C(O)C1O)OC(=O)C(OC(=O)/C=C(\C)C(C)C)C24 (stereo not drawn)	NOD2 RIPK2 PPI 29 (no result: TLR4 MyD88 comp) | NOD2 RIPK2 conf 24 | BLA counter inactive
CC(O)C1C=CC=CC(=O)OC2CC3OC4C5OC5(C)CCC4(COC(=O)C4OC4(C)C(O)CO1)C2(C)C31CO1 (stereo not drawn)	NOD2 RIPK2 PPI 29 (no result: TLR4 MyD88 comp) | NOD2 RIPK2 conf 21 | BLA counter inactive
CC(=O)OC1(C)CC(C)C(=O)C(C(O)CC2CC(=O)NC(=O)C2)C1 (stereo not drawn)	NOD2 RIPK2 PPI 28 (no result: TLR4 MyD88 comp) | NOD2 RIPK2 conf 23 | BLA counter inactive
C[C@@H]1CCC2[C@@H](C)C(=O)O[C@@H]3OC4(C)CCC1[C@@]23OO4 (stereo partly drawn)	none (no result: ABHD5 PLIN5 PPI, HTR2A ag, TLR4 MyD88 comp, NOD2 RIPK2 PPI, TLR9-MyD88 inh)
N#CC1=C(N)Oc2c(c(=O)sc3ccccc23)C1c1cccnc1 (stereo not drawn)	NOD2 RIPK2 PPI 22 | NOD2 RIPK2 conf inactive | BLA counter inactive
ClCCN(CCCl)c1ccc(C=Cc2ccncn2)cc1	NOD2 RIPK2 PPI 63 (no result: TLR4 MyD88 comp, TLR9-MyD88 inh) | NOD2 RIPK2 conf 47 | BLA counter 60
CCOP(=O)(OCC)OCC	none (no result: TLR4 MyD88 comp)
O=P(O)(O)CN1CCNCCN(CP(=O)(O)O)CCNCC1	none (no result: TLR4 MyD88 comp)
CC(=O)OC1C(O)C(C)OC(OC2C(OC(=O)C3CCC4C(C3)OC3(CC(OC(=O)/C=C/c5ccccc5)C(C)CO3)C43CO3)OC(C)C(O)C2OC(C)=O)C1O (stereo not drawn)	NOD2 RIPK2 PPI 23 (no result: TLR4 MyD88 comp) | NOD2 RIPK2 conf 28 | BLA counter inactive

Bioassay records: PubChem, several laboratories
